Source: PubChem BioAssay (NCATS)
Inconclusive results are not listed. Entries that show only a call come without a potency. Active and inactive are the calls of the source. Unless noted, calls come from the whole dose curve; as a rule, active = well fitted curve in the direction sought with a large enough effect; inconclusive = small, poorly fitted or top-dose-only effect, or another doubt; inactive = no such curve, though single readings can be large; an effect the other way counts as inactive or inconclusive.

Key:
[1] = target: Cytochrome P450 3A4 (Homo sapiens) (UniProt P08684); test: qHTS Assay for Inhibitors and Substrates of Cytochrome P450 3A4 (AID 884); note: nearly all actives have a fitted effect of over 50% in size
How it was run: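 20 nM human CYP3A4 with 25 uM Luciferin-PPXE (at KM) in 200 mM KPO4, preincubated 10 min with compound; NADPH regeneration started a 60 min RT reaction. Luciferin detected by luminescence, normalized to 57 uM ketoconazole as full inhibition.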

[2] = target: Cytochrome P450 3A4 (Homo sapiens) (UniProt P08684); test: qHTS Assay for Activators of Cytochrome P450 3A4 (AID 885); note: potency is the fitted concentration of half-maximal effect; nearly all actives have a fitted effect of over 65% in size
How it was run: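 20nM CYP3A4 + 25uM Luciferin-PPXE (=KM), 200mM KPO4; cpd 10 min RT; NADPH regen, 60 min RT; stop w/ detection buffer, 20 min; luminescence. Normalized to 57 uM ketoconazole.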

[3] = target: Furin (Homo sapiens) (UniProt P09958); test: Furin counterscreen qHTS for Zika virus inhibitors (AID 1347149); note: nearly all actives have a fitted effect of over 70% in size; note: potency is the fitted concentration of half-maximal effect;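 for activity change, negative = inhibition: purified recombinant full-length human furin enzyme at 5 nM; fluorescence gain from furin cutting a BOC-RVRR-AMC peptide substrate over 15 min; top concentration of the series differs between compounds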
How it was run: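 Fluorogenic cleavage of BOC-RVRR-AMC (2 microM final, Km ~15 µM) was monitored (ex 340, em 450 nm) at 37C after 15 min RT preincubation of 5 nM furin with compounds in HEPES pH 7.0 buffer with CaCl2 and Triton X-100. Percent inhibition was fitted to a 4-parameter Hill curve.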

[4] = tested on: Zika virus NS2B-NS3 protease (linked construct); test: Confirmatory screen NINDS AMC qHTS for Zika virus inhibitors (AID 1347152); note: nearly all actives have a fitted effect of over 70% in size; note: potency is the fitted concentration of half-maximal effect;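 for activity change, negative = inhibition: AMC fluorescence gain from cleaved Bz-Nle-KRR-AMC substrate over 15 min; top concentration of the series differs between compounds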
How it was run: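 Purified NS2B-NS3 protease with NS2B hydrophilic domain linked to NS3 protease domain by flexible linker, 1 nM final in 10 mM Tris-HCl pH 8.0, 0.01% Tween 20. Compounds preincubated 15 min, room temperature; Bz-Nle-KRR-AMC 10 microM (Km 18.3 µM); 15-min fluorescence change, 4-parameter Hill fit.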

[5] = tested on: Zika virus NS2B-NS3 protease (unlinked complex); test: Confirmatory screen GU AMC qHTS for Zika virus inhibitors (AID 1347153); note: nearly all actives have a fitted effect of over 70% in size; note: potency is the fitted concentration of half-maximal effect
How it was run: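 Noncovalent NS2B hydrophilic domain/NS3 protease complex (25 nM) in 10 mM Tris-HCl pH 8.0, 0.01% Tween 20 was preincubated 15 min at room temperature with compounds. Then 10 µM AMC substrate (Km 18.3 µM) was added; fluorescence was read over 15 min and fitted to a 4-parameter Hill equation.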

[6] = Confirmatory screen NINDS Rhodamine qHTS for Zika virus inhibitors (AID 1347161); note: potency is the fitted concentration of half-maximal effect; nearly all actives have a fitted effect of over 60% in size
How it was run: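 Aprotinin served as in-plate control. Conditions: 25 nM linked NS2B-NS3, pH 8.0 Tris buffer, titrated compounds, 15 min preincubation and 15 min reaction with 1.5 microM Rhod110 substrate at room temperature.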

[7] = tested on: Zika virus NS2B-NS3 protease (linked); test: 384 well plate NINDS AMC confirmatory qHTS for Zika virus inhibitors (AID 1347163); note: nearly all actives have a fitted effect of over 50% in size; note: potency is the fitted concentration of half-maximal effect;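 for activity change, negative = inhibition: fluorescence of AMC released from Ac-VKTGKR-AMC peptide cleaved by the protease; top concentration of the series differs between compounds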
How it was run: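 Linked protease 5/30/60 nM final; cpds up to 1 mM final, ~15 min preinc. Substrate Ac-VKTGKR-AMC 30 microM final. RT, dark, 25 min; FI ex 355/em 460; normalized to no-enzyme/no-inhibitor ctrls.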

[8] = tested on: Zika virus NS2B-NS3 protease (linked construct); test: 384 well plate NINDS Rhodamine confirmatory qHTS for Zika virus inhibitors (AID 1347164);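 note: fluorescence from protease cleavage of Ac-LKRR-rhodamine 110 substrate; potency is the fitted concentration of half-maximal effect; nearly all actives have a fitted effect of over 65% in size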
How it was run: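 Linked protease at a final 5 nM, 30 nM or 60 nM was preincubated ~15 min with compounds, then given 10 microM Ac-LKRR-Rhodamine 110. Fluorescence (ex 485/em 538 nm) after 25 min in the dark at room temperature.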

[9] = Vero cells viability qHTS for Zika virus inhibitors (AID 1347167); note: potency is the fitted concentration of half-maximal effect
How it was run: (§1)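 Cells seeded at 2.5 x 10^5 cells/mL in DMEM with 4% FBS and attached overnight at 37 degrees C, then exposed to compound for 24 to 48 hours. Viability read as ATP content by CellTiter Glo luminescence.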

[10] = HepG2 cells viability qHTS for Zika virus inhibitors (AID 1347168)
How it was run: as §1

[11] = Primary qHTS for small molecule stabilizers of the endoplasmic reticulum resident proteome: Secreted ER Calcium Modulated Protein (SERCaMP) assay (AID 1508630)
How it was run: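 GLuc-SERCaMP-expressing SH-SY5Y cells, pretreated 16 h with compound, are challenged with thapsigargin to empty ER calcium stores; after 4 h, coelenterazine is added directly to the medium and luminescence is imaged.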

[12] = ZIKV-mCherry secondary qHTS for Zika virus inhibitors (AID 1347158); note: top concentration of the series differs between compounds
How it was run: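 After overnight seeding at 37 °C, Vero cells receive compound and then ZIKV-mCherry (MOI 1). Following 48-72 h infection, cells are fixed, counterstained with Hoechst, and imaged; percent infected cells is derived from an mCherry intensity cut-off of 450 RFU.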

[13] = Tertiary RLuc qRT-PCR qHTS assay for Zika virus inhibitors (AID 1347169); note: nearly all actives have a fitted effect of over 55% in size; note: potency is the fitted concentration of half-maximal effect; for activity change, negative = inhibition: top concentration of the series differs between compounds
How it was run: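 Vero cells (1,000 per well) plated overnight at 37 degrees C, treated with compound in DMSO, then infected with recombinant ZIKV-RLuc (Cambodian) at MOI 1-2 for 48-72 hrs. Live-cell Renilla luciferase substrate added; luminescence read after 1-1.5 hrs.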

[14] = tested on: Zika virus NS2B-NS3 protease (unlinked); test: Optimization of GU AMC qHTS for Zika virus inhibitors: Unlinked NS2B-NS3 protease assay (AID 1347151); note: nearly all actives have a fitted effect of over 80% in size; note: potency is the fitted concentration of half-maximal effect
How it was run: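 Noncovalent complex of NS2B hydrophilic domain and NS3 protease domain, 25 nM final, in 10 mM Tris-HCl pH 8.0, 0.01% Tween 20. AMC fluorescence change over 15 min at room temperature was fitted to a 4-parameter Hill equation.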

[15] = Confirmation and Secondary Assay for Modulators of Hemoglobin Beta Chain Splicing at IVS2 654 locus (AID 910);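 note: HeLa cells stably carrying EGFP split by mutant beta-globin IVS2-654 intron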
How it was run: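 HeLa cells stably expressing EGFP interrupted by β-globin IVS2-654 intron, seeded overnight in Opti-MEM/2% FCS, then treated 2 days at 37 °C. Restored splicing read as total peak GFP intensity per well by laser scanning cytometry (488 nm excitation, 500–520 nm emission); 500 nM antisense PNA as control.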

[16] = Confirmation and Secondary Assay for Modulators of Hemoglobin Beta Chain Splicing at IVS2 705 locus (AID 930);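 note: HeLa cells stably expressing the EGFP-705 splicing reporter; GFP fluorescence per well restored by corrected splicing of the IVS2-705 intron in EGFP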
How it was run: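 Fluorescence gain (488 nm laser, 500-520 nm PMT) reflects restored correct splicing of a mutant IVS2-705 intron inside EGFP in stably transfected HeLa cells after 2-day compound treatment.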

[17] = qHTS Assay for Lipid Storage Modulators (AID 1519; calls by dose curve); details: Drosophila S3 cells, BODIPY lipid droplet/cell ratio, laser cytometry, cells loaded with oleic acid
How it was run: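 Cells seeded at 5,000 per well were treated with compounds over a concentration series and loaded with oleic acid (400 uM, as added). Lipid droplet fluorescence (488 nm excitation, 500-530 nm channel) was read by laser-scanning cytometry and normalized to 20 uM Triacsin C.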

Chain of Furin (Homo sapiens) (P09958 whole entry, looked up): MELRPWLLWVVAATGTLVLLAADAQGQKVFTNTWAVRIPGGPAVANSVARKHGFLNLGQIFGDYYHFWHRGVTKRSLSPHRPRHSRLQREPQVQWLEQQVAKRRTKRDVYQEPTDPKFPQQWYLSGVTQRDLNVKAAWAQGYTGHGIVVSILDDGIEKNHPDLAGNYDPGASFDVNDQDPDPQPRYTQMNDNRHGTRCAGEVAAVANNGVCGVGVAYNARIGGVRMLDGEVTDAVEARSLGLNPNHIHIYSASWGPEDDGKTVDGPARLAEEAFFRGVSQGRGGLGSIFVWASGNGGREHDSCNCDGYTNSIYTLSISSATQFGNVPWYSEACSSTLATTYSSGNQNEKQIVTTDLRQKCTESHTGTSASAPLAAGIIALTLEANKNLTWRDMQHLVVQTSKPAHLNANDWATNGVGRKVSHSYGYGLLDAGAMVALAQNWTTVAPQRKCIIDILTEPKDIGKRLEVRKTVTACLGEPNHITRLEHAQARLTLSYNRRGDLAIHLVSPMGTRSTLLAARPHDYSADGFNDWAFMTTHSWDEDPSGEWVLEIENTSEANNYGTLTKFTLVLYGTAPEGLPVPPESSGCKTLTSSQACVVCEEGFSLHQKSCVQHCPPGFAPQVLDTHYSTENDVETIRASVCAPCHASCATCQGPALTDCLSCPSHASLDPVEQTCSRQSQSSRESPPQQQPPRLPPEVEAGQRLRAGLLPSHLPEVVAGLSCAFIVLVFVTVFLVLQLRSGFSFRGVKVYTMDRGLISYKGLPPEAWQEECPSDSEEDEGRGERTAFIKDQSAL
Chain of Cytochrome P450 3A4 (Homo sapiens) (P08684 whole entry, looked up): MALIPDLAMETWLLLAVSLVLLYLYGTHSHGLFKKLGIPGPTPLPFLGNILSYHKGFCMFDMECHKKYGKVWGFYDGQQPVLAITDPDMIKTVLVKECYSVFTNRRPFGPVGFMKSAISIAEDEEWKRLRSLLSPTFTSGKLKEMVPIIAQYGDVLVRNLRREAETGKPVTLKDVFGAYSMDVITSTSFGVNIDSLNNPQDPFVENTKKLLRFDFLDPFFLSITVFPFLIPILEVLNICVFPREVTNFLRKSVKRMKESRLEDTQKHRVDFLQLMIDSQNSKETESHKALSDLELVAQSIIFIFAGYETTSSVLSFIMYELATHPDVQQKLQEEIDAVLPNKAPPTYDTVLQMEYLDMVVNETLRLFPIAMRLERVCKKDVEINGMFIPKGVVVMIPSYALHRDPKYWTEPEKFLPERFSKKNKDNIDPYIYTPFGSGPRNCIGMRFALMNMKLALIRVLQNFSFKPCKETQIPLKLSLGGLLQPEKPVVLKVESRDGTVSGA

O=C(O)c1c(Sc2ccccc2)c2cc(Cl)ccc2n1Cc1ccc(Cl)cc1
Potency [1]: inactive | Potency [2]: 7.94 µM (active) | Potency [3]: 21.5 µM (active) | Potency [4]: 6.81 µM (active) | Potency [5]: 19.2 µM (active) | Potency [6]: 1.24 µM (active) | Potency [7]: 126 µM (active) | Potency [8]: 22.4 µM (active) | Potency [9]: inactive | Potency [10]: inactive | Potency [11]: inactive

O=[S+]([O-])([O-])c1ccc2c(c1)cc([S+](=O)([O-])[O-])c1nn(-c3ccc(/C=C/c4ccc(-n5nc6c([S+](=O)([O-])[O-])cc7cc([S+](=O)([O-])[O-])ccc7c6n5)cc4[S+](=O)([O-])[O-])c([S+](=O)([O-])[O-])c3)nc12
Potency [3]: inactive | Potency [4]: 49.4 µM (active) | Potency [5]: 49.4 µM (active) | Potency [12]: inactive | Potency [7]: inactive | Potency [8]: 11.2 µM (active) | Potency [13]: 6.58 µM (active)

O=C(O)COc1ccc(-c2nccc3c2C(=O)N(Cc2cccc(C(F)(F)F)c2)CC(COc2ccc(OC(F)(F)F)cc2)O3)cc1 (centres undefined)
Potency [3]: 49.4 µM (active) | Potency [4]: 22.1 µM (active) | Potency [5]: 22.1 µM (active) | Potency [8]: 25.1 µM (active) | Potency [13]: inactive

N#Cc1ccccc1S(=O)(=O)N[C@H]1CO[C@H]2[C@@H]1OC[C@H]2OC(=O)Nc1ccc(Oc2ccccc2)cc1
Potency [3]: inactive | Potency [4]: inactive | Potency [5]: inactive | Potency [13]: 7.39 µM (active)

Oc1cc2ccccc2c2ccccc12
Potency [3]: inactive | Potency [14]: 44.1 µM (active) | Potency [12]: inactive | Potency [7]: inactive | Potency [8]: 447 µM (active) | Potency [9]: 19 µM (active) | Potency [13]: 6.02 µM (active)

Cc1cccc(C)c1NS(=O)(=O)c1ccc(NS(=O)(=O)c2ccc3c(c2)OCCO3)cc1
Potency [3]: inactive | Potency [4]: inactive | Potency [5]: inactive | Potency [7]: 200 µM (active) | Potency [8]: 126 µM (active)

CN(Cc1cnc2nc(N)nc(N)c2n1)c1ccc(C(=O)NC(CCC(=O)O)C(=O)O)cc1 (centres undefined)
Potency [1]: inactive | outcome [15]: inactive | outcome [16]: inactive | activity change, negative = inhibition ([17]; at 57.5 µM (top of the series)): 6.64% (inactive) | max response ([17]; measured here: cell count channel max response): 7.14% | max response ([17]; measured here: lipid channel max response): 16% | Potency [3]: 21.5 µM (active) | Potency [4]: inactive | Potency [5]: inactive | Potency [9]: inactive | Potency [10]: inactive | Potency [13]: inactive | Potency [11]: inactive

CCOc1ccc(C2C(=O)N(C3CCCCCC3)CC(=O)N2CCc2ccc(Cl)cc2)cc1OC (centres undefined)
Potency [3]: inactive | Potency [14]: inactive | Potency [9]: inactive | Potency [10]: inactive | Potency [13]: 18.6 µM (active)

N#Cc1ccc(OCC2CN(Cc3cccc(C(F)(F)F)c3)C(=O)c3c(ccnc3-c3ccc(OCC(=O)O)cc3)O2)cc1 (centres undefined)
Potency [3]: inactive | Potency [4]: inactive | Potency [12]: inactive | Potency [8]: 39.8 µM (active)

CC(C)CN1CC(COc2cccc(C(F)(F)F)c2)Oc2ccnc(-c3ccc(OCC(=O)O)cc3)c2C1=O (centres undefined)
Potency [3]: inactive | Potency [4]: inactive | Potency [5]: inactive | Potency [8]: 141 µM (active) | Potency [13]: inactive

CC(C)(C)c1ccc(NC(=O)O[C@@H]2CO[C@H]3[C@@H]2OC[C@@H]3Nc2nccc(-c3ccc(-c4ccccc4)cc3)n2)cc1
Potency [3]: 62.2 µM (active) | Potency [4]: inactive | Potency [5]: inactive

Clc1ccc(-c2nn3c(COc4cccc(OCc5nnc6sc(-c7ccc(Cl)cc7)nn56)c4)nnc3s2)cc1
Potency [3]: inactive | Potency [4]: 50.1 µM (active) | Potency [6]: 20 µM (active) | Potency [7]: 12.6 µM (active) | Potency [13]: inactive
